BJeLR viab HTS – lowers viability of BJeLR cells; BJeLR fibroblasts viability, CellTiterGlo ATP luminescence, 48 h; HRASV12, hTERT and SV40 LT/ST transformed; viability loss activity score, % (test concentration not listed); 30,000 compounds, 0.64% hits; in the data active = viability loss activity score above about 50%;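 also: higher score means fewer live cells and less ATP luminescence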
A1 inh – A1 inhibition; MEF A1-2A-BIM cells, caspase-Glo luminescence, 3 h; percent of clofoctol signal, DMSO as zero; caspase activation, % (no concentration beside the values); 21,000 compounds, 0.51% hits;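 active = most replicate scores above 10, or exactly half above 10 with mean activity above 10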;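 also: effector caspase 3 and 7 activity cleaving a DEVD luciferin substrate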
The depositor's hits bear a star; nt = not tested or not shown; ! = a repeat was not active. An excerpt weighted towards active compounds, which were near 0.9% of everything screened.

SMILES	BJeLR viab HTS	A1 inh
C=CCn1c(=S)sc2c(SCC(N)=O)ncnc21	7.0	nt
O=C(CSc1nn(-c2ccccc2)c(=S)s1)N1N=CCC1c1ccccc1 (stereo unspecified)	-0.5	-0.7
COc1cc(-n2c(=O)c3ccccc3n(CC(=O)NCc3ccc(C)cc3)c2=O)cc(OC)c1OC	6.5	nt
Cc1c(C(=O)Nc2ccccc2Br)oc2ccc(S(=O)(=O)N3CCCC3)cc12	-0.8	60.0*
O=C(N/C(=C\c1ccc(-c2ccc(Cl)cc2Cl)o1)C(=O)N1CCCC1)c1ccccc1	-2.7	-1.8
C[C@@H]1O[C@@H](O[C@H]2[C@H](O)[C@@H](O)[C@H](OC[C@H]3O[C@@H](OC(=O)[C@]45CCC(C)(C)CC4C4=CCC6[C@@]7(C)CC[C@H](O)C(C)(C)C7CC[C@@]6(C)[C@]4(C)CC5)[C@H](O)[C@@H](O)[C@@H]3O)O[C@@H]2CO)[C@H](O)[C@H](O)[C@H]1O (stereo partly specified)	125.5*	0.7
CCCNC(=O)c1ccc(-n2c(-c3ccccc3)cc3c2CCCC3)cc1	-2.6	nt
CC(=O)Nc1ccc(OCC(O)CNC(C)C)cc1 (stereo unspecified)	4.4	0.0
Nc1ncnc2c1c(I)cn2C1OC(CO)C(O)C1O (stereo unspecified)	63.1*	25.7*
C[C@@H]1C[C@H]2OCC3=CCC[C@H]([C@]1(CC(O)c1ccoc1)C(=O)O)[C@]32CO (stereo partly specified)	92.0*	-0.1
Cc1cc(Oc2nc3cc(Cl)ccc3s2)c2cc(Cl)ccc2n1	-3.8	0.5
CC(C)CCNC(=O)c1ccc(CS(=O)(=O)c2cccc(C(F)(F)F)c2)o1	1.2	nt
COc1ccccc1Nc1c2c(nc3ccc(NC(=O)Cc4cccs4)cc13)CCCC2	5.5	nt
CCCN1C2=NC3C=CC=CN3C(=O)C2=CC(C(=O)OCC)C1=NC(=O)C(CC)c1ccccc1 (stereo unspecified)	-2.0	nt
